Screening results as filed in PubChem BioAssay.
Shown is part of a subset that was picked to be rich in hits.
Shiga inhibitor: Shiga toxin inhibition; Vero cells, Shiga toxin protein synthesis inhibition reporter; AID 2315; actives 9.2% (n = 290,000); inhibition, % at 38.7 µM; in the data active = inhibition mostly above about 28%, no sharp cut-off; inactive = mostly below about 43%
LmPK inh: inhibitors of Leishmania mexicana pyruvate kinase | Q27686 | purified LmPK, Kinase-Glo ATP luminescence, 1 h | Potency, µM (series often up to 57.5 µM), most hits filed as inhibitors | actives 0.37% (n = 290,000)
Target sequence (Q27686 whole entry, looked up): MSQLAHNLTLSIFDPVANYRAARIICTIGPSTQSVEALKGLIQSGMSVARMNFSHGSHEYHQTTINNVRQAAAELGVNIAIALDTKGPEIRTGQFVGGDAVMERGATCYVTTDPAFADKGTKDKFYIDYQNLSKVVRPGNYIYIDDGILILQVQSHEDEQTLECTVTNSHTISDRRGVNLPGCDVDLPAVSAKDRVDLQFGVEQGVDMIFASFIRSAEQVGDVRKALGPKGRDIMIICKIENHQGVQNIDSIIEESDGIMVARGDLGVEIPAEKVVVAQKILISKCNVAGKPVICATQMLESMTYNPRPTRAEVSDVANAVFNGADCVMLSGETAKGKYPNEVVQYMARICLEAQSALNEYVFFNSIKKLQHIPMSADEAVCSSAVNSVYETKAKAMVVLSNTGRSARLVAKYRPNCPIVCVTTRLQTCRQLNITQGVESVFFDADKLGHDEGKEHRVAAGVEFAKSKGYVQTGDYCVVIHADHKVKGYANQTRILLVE
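ATP generated from ADP (0.1 mM) and PEP (0.5 mM) by 0.1 nM LmPK over 1 h at room temperature (pH 7.2 imidazole buffer) was detected by coupled luciferase luminescence. Values were normalized to uninhibited and no-enzyme wells.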
RE007 growth inh: less growth of the S. pombe RE007 Vpr strain. S. pombe RE007 Vpr strain, BacTiter-Glo ATP luminescence, 24 h. Potency, µM (top dose mostly 92.2 µM), actives largely listed as inhibitors. actives 0.21% (n = 360,000); active = well fitted falling curve with a large enough effect; inconclusive = small, poorly fitted or top-dose-only effect; inactive = no such curve, though single readings can be large or run the other way; note: nearly all actives have a fitted effect of over 50% in size
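Fission yeast strain RE007, carrying one chromosomally integrated HIV-1 vpr copy, was seeded at OD 0.01 in PMG+AL medium with 23 nL pinned compound. After 24 h at 30 °C and 99% humidity, viability was read by BacTiter-Glo luminescence.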
CHX counter: counter-screen for Shiga toxin inhibitors: cycloheximide protein synthesis inhibition. actives 12% (n = 300,000). max response, %. cell reporter, cycloheximide protein synthesis inhibition counterscreen; in the data active = max response mostly above about 13%, no sharp cut-off; inactive = mostly below about 14%; note: read at 38.3 µM for the half of the compounds with a filed dose
Giardia FBPA inh: blocks Giardia fructose-bisphosphate aldolase activity. purified Giardia FBPA. Potency, µM (titrated, usually from 59.6 µM), usual class: inhibitors. actives 0.71% (n = 290,000). AID 2451; note: nearly all actives have a fitted effect of over 55% in size
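40 nM FBPA preincubated 10 min at RT with compound (up to 57.5 uM final), then substrate plus GAPDH/TPI/NAD/arsenate coupling and diaphorase/resazurin added. Fluorescence read after 20 min at RT, 525/598 nm.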
TbPYK inhibitor: T. brucei pyruvate kinase inhibition. Q57TT1. TbPYK enzyme, Kinase-Glo Plus ATP luminescence, 45 min. Potency, µM (highest dose often 76.8 µM), usual class: inhibitors. actives 0.12% (n = 410,000). AID 624173; note: nearly all actives have a fitted effect of over 50% in size
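TbPYK + substrate in 50 mM TEA pH 7.2, 100 mM KCl, 10 mM MgCl2, 0.05% BSA, 0.01% Tween-20; cpd pinned; ADP 130 uM final; 45 min RT; Kinase-Glo Plus 10 min; luminescence endpoint.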
Numbers stand for hits; n = inactive; u = inconclusive; x = no result shown; [ ] = dose if it differs, or a comment. Unless noted, calls come from the whole dose curve; as a rule, active = well fitted curve in the direction sought with a large enough effect; inconclusive = small, poorly fitted or top-dose-only effect, or another doubt; inactive = no such curve, though single readings can be large; an effect the other way counts as inactive or inconclusive.

SMILES	Shiga inhibitor	LmPK inh	RE007 growth inh	CHX counter	Giardia FBPA inh	TbPYK inhibitor
O=C(c1ccc(-c2ccccc2Cl)o1)N1CCN(c2ccccc2O)CC1	x	x	n	x	x	n
Cc1cc(C(=O)COC(=O)c2ccccc2Br)c(C)n1CC1CCCO1 (configuration not stated)	n	u	n	n	n	n
Cc1nn(-c2ccccc2)c2sc(C(=O)Nc3cccc(O)c3)cc12	x	x	x	x	x	n
CC/C(=N\NS(C)(=O)=O)c1ccccc1	n	n	n	n	n	n
Cc1ccc(NC(=O)c2ccc(COc3ccc4c(c3)CCC4)cc2)c(C)c1	n	n	n	17.1	n	n
CCOc1ccc(N2C(=O)/C(=C/c3ccccn3)SC2=S)cc1	n	n	n	n	n	n
COc1ccccc1C1=NOC(C)(c2sc(-c3ccc(Cl)cc3)nc2C)C1 (configuration not stated)	31	n	n	20	n	n
COc1cc(OC)c(N(C)C(=O)CSc2c3c(nc4ccc(Cl)cc24)CCCC3)cc1Cl	x	x	x	x	x	n
COC(=O)CSc1nnc(Cc2ccccc2)n1-c1ccc(C)cc1	n	n	n	14	n	n
Cn1c(SCc2nc3ccccc3c(=O)[nH]2)nc2ccccc21	n	n	n	17	n	n
NC(=O)C(=O)N/N=C1\CCc2ccccc21	62	n	n	37	n	n
COc1ccc(Cl)cc1C(=O)NNC(=O)c1cccc([N+](=O)[O-])c1	n	n	n	n	n	n
CC1(C)CC(=O)c2cc(-c3nc(-c4ccc(F)cc4)cs3)c(=O)[nH]c2C1	x	x	x	x	x	n
C=CCN(CC=C)C(=O)C1CCN(Cc2ccc(OCc3ccccc3)cc2)CC1	x	n	n	18	u	n
COc1ccc(OC)c(Cc2nnc(CCC(=O)N3CCN(C4CCCC4)CC3)o2)c1	99	n	n	40	n	n
COC(=O)c1cccc(NC(=O)CSCc2ccccc2)c1	n	n	n	19	n	n
Cc1nc2ccccc2c(=O)n1/N=C/c1ccc([N+](=O)[O-])o1	56	n	x	34	u	x
Cc1c(CC(=O)N2CCCCC2)c(=O)oc2cc(O)ccc12	x	x	x	x	x	n
O=C(CCCOc1ccccc1)N1CCN(S(=O)(=O)c2ccc(Cl)cc2)CC1	x	x	n	x	x	n
COc1ccccc1N/C(N)=N/c1nc(CSc2nc3ccccc3s2)cc(=O)[nH]1	48	n	x	n	n	x
NC(=O)C1CCN(C(=O)c2ccc3ccccc3c2)CC1	33	n	n	17	n	n
N=c1oc2ccccc2cc1C(=O)NC1CCCCCC1	123.0	n	n	56.5	n	n
O=C(Nc1ccc(Nc2ccccc2)cc1)c1ccc(Cl)cc1Cl	x	x	n	x	x	n
C/C(=N\NC(=O)c1ccccc1O)c1ccc(Br)s1	54	n	n	64	n	n
CCCc1nn2c(=O)cc(COC(=O)c3cccc(NC(=O)COc4ccc(F)cc4)c3)nc2s1	x	x	x	x	x	n
SMILES	Shiga inhibitor	LmPK inh	RE007 growth inh	CHX counter	Giardia FBPA inh	TbPYK inhibitor
COc1ccc(-c2nn3c(=O)cc(CN4CCN(C(=O)Nc5ccc(C)c(Cl)c5)CC4)nc3s2)cc1	x	x	x	x	x	n
O=C(Cc1cccs1)N/N=C/C(Br)=C/c1ccccc1	77.1	n	n	51.5	n	n
CCOc1ccc(C(=O)Nc2ccc3c(c2)OCCO3)cc1OC	63	n	n	20	n	n
FC(F)Oc1ccccc1/C=N/n1cnc2ccccc21	116	n	n	50	n	n
O=C1CCCN1CC1CCCN(Cc2nc(COc3ccccc3)no2)C1 (configuration not stated)	n	n	n	n	n	n
COc1ccc(OC(C)c2nc3ccccc3[nH]2)cc1 (configuration not stated)	x	x	x	x	x	n
CC(C)c1ccc(NC(=O)c2sccc2-n2cccc2)cc1	158.0	n	n	55.8	n	n
Fc1ccc(-c2csc(-c3ccccn3)n2)cc1F	175	n	n	46	n	n
Cc1nc(NC2CCCCC2)c2nc(-c3ccccc3)n(CCCN3CCCCC3C)c2n1 (configuration not stated)	x	x	x	x	n	x
CCOC(=O)c1c(-c2ccccc2)nc2ccccn12	n	n	18µM	n	n	n
O=C(Nc1ccc2c(c1)oc1ccccc12)c1cccnc1	n	n	n	38.5	n	n
O=S(=O)(Nc1ccc(-c2ccc(N3CCCC3)nn2)cc1)c1ccc(OC(F)(F)F)cc1	x	x	x	x	x	n
c1ccc(-c2nnc(CN3CCCc4ccccc43)o2)cc1	n	n	n	16	n	n
Cn1c(-c2ccccc2)cnc1SCc1nc2ccccc2c(=O)[nH]1	114	n	n	27	n	n
